Source: PubChem BioAssay (several laboratories)
MEKK2mut PB1 HTS = signal of MEK5 binding to mutant human MEKK2 PB1 domain; bead flow cytometry, Alexa488-MEK5 binding to MEKK2 mutant; percent response, % at 10 µM; actives 0.35% (n = 290,000); in the data active = percent response above about 24%, passing the limit was not always enough
MEKK3 PB1 HTS = raises or lowers MEK5 binding to the human MEKK3 PB1 domain; binding response (% of control), % at 10 µM; actives 1.4% (n = 290,000); Q99759; bead-based flow cytometry, Alexa488-MEK5 binding to MEKK3; actives lie on both sides; 0 = blocked by unlabeled MEK5, 100 = vehicle;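 active = binding response more than 3 SD above or below the average of its plate-row segment, actives on both sides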;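 note: Alexa488 bead fluorescence after subtracting the streptavidin-only scavenger bead signal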
TMEM16A inh = inhibitors of mouse TMEM16A calcium-activated chloride channel; HEK293 TMEM16A/YFP iodide influx fluorescence, ionomycin; actives 1.2% (n = 310,000); Q8BHY3; normalized B-score (activity score, 25-100; higher = stronger inhibition) at 10 µM;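 active = ratio plate-corrected score three or more library SD toward inhibition, starting fluorescence score within five deviations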;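 note: score derived from kinetic fluorescence span divided by baseline fluorescence per well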
Target sequence (Q8BHY3 whole entry, looked up): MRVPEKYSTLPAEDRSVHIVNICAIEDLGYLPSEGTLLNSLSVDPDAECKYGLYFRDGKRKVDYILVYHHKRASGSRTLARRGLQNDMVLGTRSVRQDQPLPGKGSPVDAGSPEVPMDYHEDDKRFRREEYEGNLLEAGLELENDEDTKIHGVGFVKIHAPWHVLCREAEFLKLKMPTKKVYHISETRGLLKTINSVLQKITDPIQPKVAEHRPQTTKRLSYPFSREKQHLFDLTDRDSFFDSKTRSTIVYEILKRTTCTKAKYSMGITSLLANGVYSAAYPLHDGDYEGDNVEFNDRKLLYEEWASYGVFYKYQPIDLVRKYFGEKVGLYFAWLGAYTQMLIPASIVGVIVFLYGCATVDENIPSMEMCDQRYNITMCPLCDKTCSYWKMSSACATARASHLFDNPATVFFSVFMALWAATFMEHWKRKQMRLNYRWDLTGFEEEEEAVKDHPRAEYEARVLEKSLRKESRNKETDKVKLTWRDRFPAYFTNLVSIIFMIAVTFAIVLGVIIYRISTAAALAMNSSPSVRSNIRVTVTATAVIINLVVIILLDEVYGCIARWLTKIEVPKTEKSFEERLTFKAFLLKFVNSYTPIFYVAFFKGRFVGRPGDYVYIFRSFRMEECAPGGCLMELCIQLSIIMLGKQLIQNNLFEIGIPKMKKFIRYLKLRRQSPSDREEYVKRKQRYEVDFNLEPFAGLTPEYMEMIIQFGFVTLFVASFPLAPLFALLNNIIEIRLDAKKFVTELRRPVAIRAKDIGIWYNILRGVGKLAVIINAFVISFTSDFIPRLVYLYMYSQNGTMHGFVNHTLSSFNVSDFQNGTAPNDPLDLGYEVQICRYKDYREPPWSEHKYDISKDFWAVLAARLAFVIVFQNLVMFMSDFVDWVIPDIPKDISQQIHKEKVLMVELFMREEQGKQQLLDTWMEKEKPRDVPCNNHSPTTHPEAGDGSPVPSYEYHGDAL
NTR1 ag = NTR1 (human) agonism; P30989; NTR1-U2OS beta-arrestin-GFP spot imaging, agonist mode; activation, % at 20 µM; actives 0.17% (n = 330,000); AID 493036;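 active = activation at or above 40% of the spot to cytoplasm intensity ratio, with at least 20 cells analyzed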;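 note: 0% = DMSO without peptide and 100% = 100 nM NTR1 peptide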
ANO1 activ = activates or potentiates the mouse TMEM16A chloride channel; Q8BHY3; HEK293 TMEM16A/YFP-H148Q/I152L, iodide quench fluorescence; hits give low values; B-score at 10 µM; actives 0.3% (n = 340,000);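 active = fluorescence-ratio B-score plate-corrected deviation score at least 3 library SD below zero, with starting fluorescence score within 5 deviations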;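 note: channel opened by trigger with iodide after compound preincubation; score built on the fluorescence ratio of max minus min over baseline; more negative score means more quench and so TMEM16A activation or potentiation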
MEKK2 WT-MEK5 = raises or lowers MEK5 binding to wildtype human MEKK2 PB1 domain. bead flow cytometry, Alexa488-MEK5 binding to MEKK2 WT; actives lie on both sides. binding response (% of control), % at 10 µM. actives 1.1% (n = 290,000); in the data active = binding response below about 67% or above about 130%
Numbers without * were called inactive; i = inactive; x = not tested or not shown; [ ] = dose if it differs, or a comment. In the library only some 3.4% were active in any assay of this set; here they are far more common.

SMILES	MEKK2mut PB1 HTS	MEKK3 PB1 HTS	TMEM16A inh	NTR1 ag	ANO1 activ	MEKK2 WT-MEK5
CCCC(=O)NC(Nc1ccccc1F)C(Cl)(Cl)Cl (centres undefined)	4	103	100*	-1	x	99
Cc1nc2sc(C(=O)Nc3ccccc3)c(N)c2c(C)c1[N+](=O)[O-]	-2	101	i	0	i	95
Clc1c(CSc2nc3ccccc3o2)nc2ccccn12	x	x	i	3	-21*	x
CCn1cc(CN2CCC(C(=O)Nc3cccc(-c4cccc(F)c4)c3)CC2)cn1	11	103	i	1	i	128
O=c1c(/C=N/OCc2ccc(Cl)cc2Cl)c[nH]n1-c1cccc(Cl)n1	1	102	25*	0	i	100
CC(C)C[C@H](NC(=O)c1nc[nH]c1C(=O)N[C@@H](CCCCNC(=O)OC(C)(C)C)C(=O)OC(C)(C)C)C(=O)OC(C)(C)C	-3	103	i	22	-5*	85
Cc1cc(C)cc(NC(=O)CSCc2nc3c(nnn3Cc3ccc(F)cc3)c(=O)[nH]2)c1	2	105	25*	0	i	104
O=C1CCCN1C(=O)CSc1ccc2ccccc2n1	x	x	x	-1	i	x
CCOc1ccccc1N(CC(=O)N1CCOCC1)S(=O)(=O)c1ccc(SC)cc1	8	113	x	x	-9.8*	111
O=c1c2c(-c3cccs3)csc2ncn1-c1ccccc1	19	96	i	0	i	15*
CC(C)(C)c1ccc(OCC(=O)NNC(=S)NC(=O)c2ccco2)c(Br)c1	-4	97	25*	10	-9*	94
COc1cccc(OCC(=O)NNC(=S)Nc2ccc(Cl)cc2Cl)c1	2	98	100*	0	i	103
COc1cc(OC)c2c(-c3ccccc3)cc(=O)oc2c1C(CC(=O)N1CCN(c2ccccc2)CC1)c1ccc(N(C)C)cc1 (centres undefined)	-14	89	i	0	i	85
CN(C(=O)CSc1nc(-c2ccc(C(C)(C)C)cc2)c(C#N)c(=O)[nH]1)C1CCCCC1	4	103	i	7	i	101
CCN(CC)S(=O)(=O)c1ccc(=O)[nH]c1	-38	73	i	2	i	81
COc1ccc(-c2cc3ccc(OCC(N)=O)cc3oc2=O)cc1OC	-6	95	25*	0	i	95
Cn1c(O)c(N=NC(=O)CNC(=O)c2cccnc2)c2ccccc21	1	98	i	0	i	94
COc1ccc(NC(=O)c2cccc(OC(F)F)c2)cc1Cl	8	101	i	1	i	104
C/C(=N\NC(=S)NC(C)C)c1ccccc1OC(F)F	-2	107	i	0	-39*	101
COc1ccc2nc3cc(Cl)ccc3c(C#N)c2c1	-15	92	i	5	-7.2*	88
Cc1cc(C(=O)NC2CCCN(Cc3ccccc3F)C2)n[nH]1 (centres undefined)	5	104	i	1	i	110
CCN(CC)S(=O)(=O)c1ccc(OCC(=O)NCc2ccco2)cc1	-15	90	i	-1	i	90
Cc1cn(CCC(=O)Nc2ccccc2N2CCOCC2)c2ccccc12	-18	89	i	1	i	84
COc1cc(C)ccc1OCCOCCOc1c(C)cc(C)cc1Br	-2	102	100*	4	i	103
COc1ccc(/C=N/NC(=O)C(=O)N2CCCCCC2)cc1[N+](=O)[O-]	1	99	i	0	i	98
SMILES	MEKK2mut PB1 HTS	MEKK3 PB1 HTS	TMEM16A inh	NTR1 ag	ANO1 activ	MEKK2 WT-MEK5
CCN(CC)S(=O)(=O)c1ccc(C)c(NC(=O)COc2ccc3c(C)cc(=O)oc3c2)c1	15	106	i	2	i	86
CSc1nc2ccc(Cl)cc2[nH]1	1	104	i	-1	i	102
O=C(O)CCC1c2cc3c4cc2OC2Oc5cc6c(cc51)C(CCC(=O)O)c1cc5c7cc1OC(O6)c1cc6cc(c1)Oc1cc(cc(C(=O)O)c1)Oc1cc8cc(c1)C(Oc1cc(c(cc1C5CCC(=O)O)C3CCC(=O)O)OC(O4)c1cc(cc(c1)Oc1cc(cc(C(=O)O)c1)O8)Oc1cc(cc(C(=O)O)c1)Oc1cc(cc2c1)Oc1cc(cc(C(=O)O)c1)O6)O7 (centres undefined)	x	x	25*	-3	x	x
CC1(c2ccc(OC(F)F)cc2)NC(=O)N(CC(=O)Nc2ccccc2)C1=O (centres undefined)	-1	103	i	3	-10*	103
CCOc1ccc(NC(=S)N2CCN(S(=O)(=O)c3ccc(C)cc3)CC2)cc1	-4	99	i	2	i	95
c1csc(-c2nc3c4ccccc4c4ccccc4c3[nH]2)c1	8	109	i	10	i	116
COc1ccc(C2c3ccc4ccccc4c3Oc3ncn(CCCO)c(=N)c32)cc1 (centres undefined)	-2	88	i	0	i	110
COc1ccc(CN(C)CC(O)COC(c2ccc(OC)cc2)c2ccc(OC)cc2)cc1 (centres undefined)	9	107	i	6	i	147*
COC(=O)C1(Cc2cc(-c3ccc(OC)cc3OC)no2)CCN(C(=O)OC(C)(C)C)CC1	-1	101	25*	-5	i	103
CCN(C[C@H]1N[C@@](C)(C(=O)OC)[C@H]2C(=O)N(Cc3ccccc3)C(=O)[C@@H]12)C(=O)c1ccccc1	x	x	x	-3	x	x
COc1ccc(N2C(=O)/C(=C/c3ccc([N+](=O)[O-])cc3)N=C2C)cc1	-13	93	i	0	i	81
C/C(=C\c1ccccc1)CN1CCC(C(=O)N2CCC(C)CC2)CC1	7	99	i	1	i	95
CC(C)CCN1CCC(N)=NC1=O	534*	122	x	x	i	422*
COC(=O)CCCC1=CC2=CC(=O)C(C)(OC(=O)c3ccc(Cl)nc3)C(=O)C2=CO1 (centres undefined)	-1	93	i	-2	x	93
Cc1c(O)cc2c(c1O)C(=O)CC(c1ccccc1)O2 (centres undefined)	7	110	100*	7	-6.5*	110
COc1ccc(CNC(=O)[C@H](C)N2C(=O)N3CCc4c([nH]c5ccccc45)[C@@]3(C)C2=O)cc1OC	1	102	i	-2	-13*	102
O=C(NNc1ccc(Cl)cc1)c1c(F)cccc1Cl	7	101	i	2	i	102
CCOc1ccc(C(O)C(CN2CCOCC2)c2ccccc2)cc1 (centres undefined)	-3	93	i	2	i	97
CCOC(=O)c1c(NC(=O)CSc2nnnn2-c2ccc(OC)cc2)sc(C)c1C	3	99	25*	6	i	100
CN(C)CCOc1ccccc1Cc1ccccc1	-2	78	i	1	i	-18*
